Reference: PubChem BioAssay (Tox21)
Inconclusive results are not listed. Active and inactive are the calls of the source. The call rests on the fitted dose curve; in most records, active means well fitted cell-killing curve with a large enough effect in the repeat runs; inconclusive means weak or mixed curves; inactive means no such curve, though single readings can be large or run the other way.

Test: qHTS assay to identify small molecule antagonists of the androgen receptor (AR) signaling pathway - cell viability counter screen (AID 743033; further: nearly all actives have a fitted effect of over 45% in size)
Conditions: AR-bla HEK293 viability, CellTiter-Glo luminescence, 16 h; series mostly up to 58.5 µM; activity change, negative = cytotoxicity: at the top concentration
Description: National Center for Advancing Translational Sciences [NCATS]
NIH Chemical Genomics Center [NCGC]
U.S. Environmental Protection Agency [EPA]
National Institutes of Environmental Health Sciences [NIEHS]
National Toxicology Program [NTP]
U.S. Food and Drug Administration [FDA]
Androgen receptor (AR), a nuclear hormone receptor, plays a critical role in AR-dependent prostate cancer and other androgen related diseases. Endocrine disrupting chemicals (EDCs) and their interactions with steroid hormone receptors like AR may cause disruption of normal endocrine function as well as interfere with metabolic homeostasis, reproduction, developmental and behavioral functions. To identify the compounds that inhibit AR signaling, GeneBLAzer AR-UAS-bla-GripTite cell line (Invitrogen, Carlsbad, CA, USA) containing a beta-lactamase reporter gene under control of an Upstream Activator Sequence (UAS) stably integrated into HEK293 cells was used to screen the Tox21 10K compound library. The cytotoxicity of the Tox21 compound library against the AR-bla cell line was tested in parallel by measuring the cell viability using CellTiter-Glo assay in the same wells.
Tox21 Assay Protocol Summary:
AR-bla cells were dispensed at 2,000 cells/5 uL of assay medium per well into black wall/clear-bottom 1536-well plates using a Multidrop Combi (ThermoFisher Scientific, Waltham, MA) dispenser. After the assay plates were incubated at a 37C and 5% CO2 for 4 hr, 23 nL of compounds dissolved in DMSO, positive controls or DMSO only was transferred to the assay plate by a Pintool station (Kalypsys, San Diego, CA), followed by addition of 1 uL of agonist (R1881) in culture medium using a Bioraptr Flying Reagent Dispenser (FRD) workstation (Beckman Coulter, Indianapolis, IN, USA). The plates were incubated at a 37C and 5% CO2 for 16 h. After 1 uL of LiveBLAzerTM B/G FRET substrate was added using a Bioraptr FRD, the plates were incubated at room temperature for 2 h and fluorescence intensity was measured by an Envision plate reader (PerkinElmer, Shelton, CT). For cell viability readout that measures cytotoxicity, 4 ul/well of CellTiter-Glo reagent was added into the assay plates using a Bioraptr FRD. After 30 min incubation at room temperature, the luminescence intensity in the plates was measured using a ViewLux (PerkinElmer) plate reader.
On the % scale 0 is the no-effect control and ±100 the full control effect.

Structure (SMILES)	activity change, negative = cytotoxicity	outcome
O=C1OCCO1	2.51% [at 78.9 µM] (inactive)	–
[O]=[Mo](=[O])=[O]	-5.35% [at 27 µM] (inactive)	–
C[C@H]1[C@@H](c2ccccc2)NC(=O)N1C	4.77% [at 78.9 µM] (inactive)	–
CN(C)CCOC(=O)C(c1ccccc1)C1(O)CCCC1 (stereo not given)	1.6% (inactive)	–
CCOc1cccc(N)c1	1.9% (inactive)	–
O=Cc1ccccc1Cl	1.15% (inactive)	–
CSc1cnccn1	11.4% (inactive)	–
C[C@@H](O)C(=O)O	0.838% [at 78.9 µM] (inactive)	–
CCCC(=O)OCCC(C)CCC=C(C)C (stereo not given)	1.15% (inactive)	–
COc1ccc(CCO)cc1	3.29% (inactive)	–
C=CCN1C[C@H](C(=O)N(CCCN(C)C)C(=O)NCC)C[C@@H]2c3cccc4[nH]cc(c34)C[C@H]21	4.92% (inactive)	–
N#CCC(=O)NN	-5.87% (inactive)	–
C=CC(=O)OCC1CCCO1 (stereo not given)	3.09% (inactive)	–
O=C=NCC1CCCC(CN=C=O)C1 (stereo not given)	-2.18% (inactive)	–
CCCCCc1cccc(=O)o1	2.9% (inactive)	–
CC(C)Nc1ccccc1	5.14% (inactive)	–
CCO	-2.5% [at 78.9 µM] (inactive)	–
CCCCSCCCC	5.08% (inactive)	–
CNCCS(=O)(=O)O	4.73% [at 78.9 µM] (inactive)	–
CCCCCCCCCCOC(C)=O	2.07% (inactive)	–

Structure (SMILES)	activity change, negative = cytotoxicity	outcome
c1ccc2cnccc2c1	-1.94% (inactive)	–
COS(=O)(=O)O	-3.97% (inactive)	–
COc1nc(N)nc2nc[nH]c12	-1.1% (inactive)	–
COC(=O)c1ccccc1C(=O)O	-0.0275% (inactive)	–
CC(=O)O[C@@H]1CC2CCC1(C)C2(C)C (stereo not given in full)	–	inactive
C=CCCCCCCCCC(=O)OCCCC	-0.0553% (inactive)	–
CCCCCCCCCCCCCCCCCCOCCO	1.93% [at 27 µM] (inactive)	–
Fc1ccccc1	1.02% [at 78.9 µM] (inactive)	–
O=[N+]([O-])c1c(Cl)cc(Cl)cc1Cl	1.44% (inactive)	–
O=NN(CCCl)C(=O)NC1CCCCC1	9% (inactive)	–
CC(=O)O[Si](C)(OC(C)=O)OC(C)=O	-4.23% [at 78.9 µM] (inactive)	–
CC1=NN(c2ccc(S(=O)(=O)O)cc2)C(=O)C1	8.26% (inactive)	–
c1ccc(B(c2ccccc2)c2ccccc2)cc1	1.82% (inactive)	–
CCO[Si](CC)(OCC)OCC	-0.0797% (inactive)	–
Cc1ncc([N+](=O)[O-])n1CC(C)O (stereo not given)	17% (inactive)	–
COC(=O)CCCCC(=O)O	0.538% (inactive)	–
CCCC(CC)c1ccccc1 (stereo not given)	5.01% (inactive)	–
CCC(C)C(=O)OCCc1ccccc1 (stereo not given)	0.287% (inactive)	–
Cc1cccc(Cl)c1	2.3% (inactive)	–
CC(=O)CCC1=C(C)CCCC1(C)C	-1.67% (inactive)	–
